According to PubChem BioAssay AID2673 (National Center for Advancing Translational Sciences (NCATS), 2010):
Inconclusive results are not listed. Where a call stands in place of a potency, no number is given. Active and inactive are the calls of the source. The call rests on the fitted dose curve; in most records, active means well fitted activation curve with a large enough effect; inconclusive means small, poorly fitted or top-dose-only effect; inactive means no such curve, though single readings can be large or run the other way.

assay: qHTS Multiplex Assay to Identify Dual Action Probes in a Cell Model of Huntington: Cytoprotection confirmation (ATP); conditions: PC12 HttQ103 induced, ATP luminescence 40 h; series mostly up to 46.1 µM
From the text: NIH Chemical Genomics Center [NCGC]
NIH Molecular Libraries Probe Production centers Network [MLPCN]
Assay Submitter (PI): Wei Zheng
Huntington's disease is a neurodegenerative disorder caused by a trinucleotide repeat expansion in Exon 1 of the Huntingtin gene. The CAG trinucleotide encodes glutamine and polyglutamine expansions cause cell death in selective areas of the brain. Huntington polyglutamine repeats have the tendency to form aggregates which are observable in later stages of the disease. The exact nature of the aggregates, whether toxic, protective, or insignificant, is unclear.
A stable PC12 cell line containing a gene fusion of Exon 1 of the Huntingtin gene linked to GFP under the control of the inducible ecdysone promoter were used as the cell-based model of Huntington Disease for high throughput screening. Exon 1 of the Huntingtin gene contained an expansion of 103 polyglutamines (Q103) which, when expressed, caused cell death and distinct, bright GFP aggregates. The amount of cell death and the size and intensity of GFP aggregates increased over time and induction level. The cell death were quantified with a measurement of ATP content in the cells. A maximal 40-50% of cell death was observed when the Huntington gene was induced in this cell line.
We optimized this assay in a homogeneous 1536 well format. A quantitative high throughput screen (qHTS) was conducted on the PC12 cells which were induced to express the toxic fusion construct. Small molecules which prevented cell death were identified by using a luminescent ATP quantification method (Perkin Elmer's ATPlite).
PC12 cells stably containing a construct with an ecdysone inducible promoter expressing GFP fused to the exon 1 of HTTQ103 (Huntington protein which containing a 103 ployglutamine expansion) were used.
NCGC Assay Protocol Summary:
Sequence, Parameter, Description
1, Reagent, 5 uL 1500 cells/well 1536 TC treated White clear bottom plate
2, Compound, 23 nL Tebufenozide inducer (100 nM final) to all columns
3, Compound, 23 nL 40 uM to 0.5 nM Libraries
5, Reagent, 5 ul ATPLite cell death assay reagent
6, Detector, 4 sec integration with a Viewlux Luminescent
Media consisted of phenol red free DMEM + 5% equine serum (Hyclone # SH30072.03 ), 5% supplemented Bovine Calf Serum (Hyclone # SH30074.03 ), 1x pen/strep, no G418

Row | SMILES | Potency
1 | Cc1ccc(-c2csc3ncnc(Sc4nnnn4C)c23)cc1 | 35.5 µM (active)
2 | Cn1nnnc1Sc1ncnc2scc(-c3cccc(N)c3)c12 | inactive
3 | O=C(NCN1C(=O)C2C3C=CC(C3)C2C1=O)Nc1ccccn1 (stereo not given) | inactive
4 | COc1ccc(C(=O)Cc2ccc(OC)c(OC)c2)cc1 | inactive
5 | CS(=O)(=O)c1ccc([C@H](O)[C@H](CO)NC(=O)C(Cl)Cl)cc1 | inactive
6 | O=C(c1ccccc1)c1ccc2n1CCC2C(=O)O (stereo not given) | inactive
7 | Cc1nnsc1C(=O)N/N=C/c1ccc2ccccc2c1O | inactive
8 | O=C(O)/C=C/C(O)c1ccc(Cl)cc1 (stereo not given) | inactive
9 | O=C(Nc1ccc(Cl)cc1C(F)(F)F)C(Sc1cccc[n+]1[O-])c1ccccc1 (stereo not given) | inactive
10 | COc1ccccc1-c1csc2ncnc(Sc3nnnn3C)c12 | inactive
11 | C=CCC(=O)OCCCCCCOc1ccc(C(=O)O)cc1 | inactive
12 | Cn1nnnc1Sc1ncnc2scc(-c3ccc(Cl)cc3)c12 | inactive
13 | COc1ccc(-c2csc3ncnc(Sc4nnnn4C)c23)cc1 | 25.1 µM (active)
14 | COc1cc(NC(=O)c2cc3nc(C)cc(C)n3n2)c(OC)cc1Cl | inactive
15 | Cn1nnnc1Sc1ncnc2scc(-c3cccc(Cl)c3)c12 | 14.1 µM (active)
16 | Fc1ccc(N2CCN(c3ncnc4nc[nH]c34)CC2)cc1 | inactive
17 | CCOC(=O)c1noc(C)c1C(=O)Nc1cccc(F)c1 | inactive
18 | O=C(Nc1cccnc1)Nc1ccccc1Cl | inactive
19 | Cc1cccc(-c2csc3ncnc(Sc4nnnn4C)c23)c1 | 31.6 µM (active)
20 | Cn1nnnc1Sc1ncnc2scc(-c3ccccc3C(F)(F)F)c12 | inactive

Row | SMILES | Potency
21 | CC(=O)c1ccccc1-c1csc2ncnc(Sc3nnnn3C)c12 | 31.6 µM (active)
22 | Cn1nnnc1Sc1ncnc2scc(-c3ccc4ccccc4c3)c12 | 12.6 µM (active)
23 | Cc1cccc(/C=N/NC(=O)c2cc3c(s2)-c2ccccc2CC3)c1 | inactive
24 | Cn1nnnc1Sc1ncnc2scc(-c3cccc4ccccc34)c12 | 8.91 µM (active)
25 | Cn1nnnc1Sc1ncnc2scc(-c3ccsc3)c12 | 11.2 µM (active)
26 | Cn1nnnc1Sc1ncnc2scc(-c3cnc(N)nc3)c12 | 35.5 µM (active)
27 | Cn1nnnc1Sc1ncnc2scc(-c3ccc(S(C)(=O)=O)cc3)c12 | 17.8 µM (active)
28 | Cn1nnnc1Sc1ncnc2scc(-c3ccc4c(=O)ccoc4c3)c12 | inactive
29 | Cn1nnnc1Sc1ncnc2scc(-c3cccs3)c12 | 10 µM (active)
30 | O=C(O)c1cc(=O)c2ccc(Cl)cc2[nH]1 | inactive
31 | CCc1ccc2oc(-c3cc(N)ccc3O)nc2c1 | inactive
32 | CC(C(=O)O)c1ccc(CC2CCCC2=O)cc1 (stereo not given) | inactive
33 | Cc1nnc2n1N=CC=C(c1ccccc1)S2 | inactive
34 | CC(=O)c1cccc(-c2csc3ncnc(Sc4nnnn4C)c23)c1 | 10 µM (active)
35 | COc1ccc(-c2[nH]ncc2-c2ccc3c(c2)OCCO3)c(O)c1 | inactive
36 | CN1C(=O)C2(c3ccccc31)C1CCCC=C1C(C#N)=C(N)C2(C#N)C#N (stereo not given) | inactive
37 | CN1C(=O)NC(NC(=O)c2cccs2)(C(F)(F)F)C1=O (stereo not given) | inactive
38 | COc1ccccc1-n1nnnc1S(=O)(=O)Cc1ccc(Cl)cc1 | inactive
39 | Cn1nnnc1Sc1ncnc2scc(-c3ccccc3C#N)c12 | 28.2 µM (active)
40 | CC(=O)c1n[nH]nc1NC(=O)c1ccccc1 | inactive
